Measured values: PubChem BioAssay AID2098 (Broad Institute, 2009)
Out of some 300,000 compounds screened, about 2,300 (0.77%) were called active. The list comes from a sample in which actives are over-represented; it also holds similar structures and randomly drawn compounds. A number with no mark means an inactive call.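 How the source made its calls: active means more than half of replicate wells show activity change below -50%, luminescence cut by over half; inconclusive means some wells, but at most half, below -50%; inactive means no replicate well below -50%.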

test: HSF1 inhibitors in luciferase reporter cells, primary screen, cell-based, NIH3T3, luminescence (AID 2098); settings: NIH3T3-HGL HSE-luciferase, MG132-induced, luminescence 8 h; stronger effect = lower value; screened at 7.5 µM (by protocol);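 further: luciferase reports HSF-1 transcriptional activity via heat shock element; 0% = median of DMSO wells and -100% = zero luminescence signal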

Row | SMILES | activity change, negative = inhibition
1 | O=C(Nc1ccccc1Cl)/C(Cl)=C(\Cl)S(=O)c1ccccc1 (configuration not stated) | -63.2% (active)
2 | Cc1ccc(S(=O)(=O)NC(C)C(=O)NCc2ccc(Cl)cc2)cc1 (configuration not stated) | -3.78%
3 | COc1ccc(OCc2cccc(C(=O)N3CCCC3)c2)cc1 | -11%
4 | Cc1cc(=O)oc2cc(NC(=O)C(C)Oc3ccccc3)ccc12 (configuration not stated) | 1.47%
5 | O=S1(=O)CC/C(=N\Nc2ccc(F)cc2)c2ccsc21 | -74.8% (active)
6 | N/C(=N\OC(=O)CCC1CCCCC1)c1ccccn1 | 17.7%
7 | O=C1CCCCC1Sc1ccc(Cl)cc1[N+](=O)[O-] (configuration not stated) | 3.95%
8 | O=C1COc2ccc(S(=O)(=O)Nc3ccc(OC(F)(F)F)cc3)cc2N1 | 2.92%
9 | CCC(C)(NC(=O)c1ccccn1)C(=O)NC1CCCCC1 (configuration not stated) | -54.6% (active)
10 | CCCNC(=O)c1ccc(N2CCC3(CC2)CC(c2cccc(Br)c2)=NO3)c(NC(=O)c2ccco2)c1 | -5.02%
11 | O=C(Nc1cccc2ncccc12)C(Cl)(Cl)Cl | -59.5% (active)
12 | CCCNC(=S)N1CCCC(c2nc3ccccc3[nH]2)C1 (configuration not stated) | -82% (active)
13 | COc1ccc(S(=O)(=O)N(C)CC(=O)N2CCCC2)cc1 | 0.377%
14 | CC(=O)c1ccc(S(=O)(=O)Nc2ccc(-c3ccc4nncn4n3)cc2)cc1 | 2.56%
15 | COc1ccc(CNC(=O)COC(=O)CCS(=O)(=O)c2ccc(C)cc2)cc1OC | -1.13%
16 | Cc1cc(C(=O)Cn2cnc3cc([N+](=O)[O-])ccc3c2=O)c(C)n1CC1CCCO1 (configuration not stated) | 3.88%
17 | O=C(NCc1cccs1)C1CCN(S(=O)(=O)c2ccc(Cl)cc2)CC1 | 4.22%
18 | CCCCN1C(N)=NC[C@@H]1CC1CCCCC1 | -7.88%
19 | COc1ccc(Cl)cc1C=CC=Nc1ccc(S(N)(=O)=O)cc1 | -18.4%

Row | SMILES | activity change, negative = inhibition
20 | O=C(Nc1cccc2ncccc12)c1ccc(-c2ccc(Cl)cc2Cl)o1 | 8.41%
21 | Cc1sc(NC(=O)c2ccc3ncsc3c2)c(C(N)=O)c1C | 18.5%
22 | CN(C(=O)c1cc2c(=O)n3ccccc3nc2s1)C1CCCCC1 | 23.2%
23 | COc1ccc(Cl)cc1C=CC=NNC(=O)c1ccncc1 | 5.04%
24 | COc1cc2c(cc1O)[C@H](Cc1ccc(Oc3cc(C[C@@H]4NCCc5cc(OC)c(O)cc54)ccc3O)cc1)NCC2 | -2.77%
25 | CC(C)C(=O)N1c2ccccc2NC2=C(C(=O)CCC2)C1c1ccc(N(C)C)cc1 (configuration not stated) | -60.9% (active)
26 | Cc1ccc(S(=O)(=O)CC(=O)Nc2nnc(C)s2)cc1 | -2.63%
27 | CCn1cc(CN2CCC(C(=O)Nc3cccc(-c4cccc(Cl)c4)c3)CC2)cn1 | 13.5%
28 | COC(=O)Cc1[nH]n(-c2nc3ccccc3s2)c(=O)c1C(C)=Nc1ccc(OC)cc1 | -58.9% (active)
29 | Cc1ccc(S(=O)(=O)N2CCOCC2)cc1C(=O)Nc1ccccc1N1CCCC1 | 3.38%
30 | Cn1cccc1C(=O)OCC(=O)c1ccc(Br)s1 | -97.9%
31 | COC(=O)C1=CN(C)C=C(C(=O)OC)C1c1ccc(Cl)cc1Cl | 6.26%
32 | CCSc1ncc(Cl)c(C(=O)Nc2cc(C)ccc2C)n1 | 3.48%
33 | CC(=O)Nc1cccc(C(=O)OCC(=O)c2ccc3c(c2)OCO3)c1 | -8.13%
34 | Oc1ccc(/C=N/Nc2ccc(C(F)(F)F)cn2)cc1O | -78.4% (active)
35 | C=CCOC(=O)C1=C[C@H](c2ccc(Br)cc2)C[C@H](OCCCCO)O1 | -3.77%
36 | O=S(=O)(NCc1ccccn1)c1ccc(F)cc1 | -83.2% (active)
37 | Cc1ccc(C2(C)NC(=O)N(CC(=O)Nc3ccccc3C(=O)N3CCCCC3)C2=O)cc1 (configuration not stated) | 10.1%
38 | COc1cccc(OCC(=O)NNC(=O)c2cnccn2)c1 | -5.69%

Row | SMILES | activity change, negative = inhibition
39 | Cc1ccc(-c2csc(NC(=O)C3=COCCO3)n2)cc1C | 14.3%
40 | O=[N+]([O-])c1cccc(C=NN=Cc2ccccc2O)c1 | -25.2%
41 | COC(=O)CCCC1=CC2=C(c3ccccc3)C(=O)C(C)(OC(=O)C3CCCC3)C(=O)C2=CN1c1ccc(OC)cc1 (configuration not stated) | -88.7% (active)
42 | O=C(NCc1ccccc1Cl)C1CCN(c2ncnc3c2nc2n3CCCCC2)CC1 | -6.69%
43 | O=C(NCC1(N2CCCCC2)CCCCC1)c1ccc(NS(=O)(=O)c2ccc(F)cc2)cc1 | -3.19%
44 | COC(=O)c1nc(NC(=O)c2ccc(F)cc2)n[nH]1 | 3%
45 | COc1ccccc1CNS(=O)(=O)c1cc2c3c(c1)CCC(=O)N3CCC2 | -0.185%
46 | CN1CCN(S(=O)(=O)c2ccc(Nc3ccc(F)cc3)nc2)CC1 | -3.3%
47 | Cc1cc(Br)ccc1NC(=O)CN(C)C(=O)CN1C(=O)NC2(CCCC2)C1=O | -4.3%
48 | Cc1nc2ccccc2c(=O)n1NC(=O)c1ccc(Cl)c([N+](=O)[O-])c1 | 1.5%
49 | Cc1nccn1CC(=O)N/N=C/c1ccc(O)c(O)c1 | 2.17%
50 | c1ccc(-c2c[nH]c(-c3ccccc3)c2)cc1 | -83.8%
51 | CCOc1ccc(NCCC(=O)c2ccc3c(c2)OCO3)cc1 | -1.61%
52 | Cc1ccc(C)c(OCCC(=O)OCC(=O)NC(=O)NCc2ccccc2)c1 | -6.76%
53 | c1c2c(cc3sc(N4CCCCC4)nc13)OCCO2 | -55.1% (active)
54 | CC1CCN(CC(=O)Nc2nccs2)CC1 | -53.5% (active)
55 | COc1ccc2oc(C(=O)OCC(=O)N(CC(C)C)c3c(N)n(Cc4ccccc4)c(=O)[nH]c3=O)c(C)c2c1 | 1.6%
56 | O=C(Cc1ccc(Cl)cc1)NC1CCS(=O)(=O)C1 (configuration not stated) | 0.993%
57 | COc1ccccc1NC(=O)[C@H](COCc1ccccc1)NC(=O)OC(C)(C)C | -65.5% (active)
